Where “and” joins values, the source holds several entries; their conditions need not be identical. Identical values can stand only once. Inconclusive results are not listed. More than one record can exist for a structure, and the calls need not agree. Calls of active or inactive are those of the source. The calls were made as follows: active = hit-call score of the fitted dose curve at least 0.9, where 1 is the maximum; inconclusive = response in the unintended direction; inactive = score below 0.9.
What was measured:
[1] = molecular target: Cellular tumor antigen p53 (Homo sapiens) (UniProt P04637); assay: TOX21_p53_BLA_p2_ratio: Tox21 HCT-116 p53 Agonism Beta-lactamase Assay, Ratio, Phase 2 (AID 2283592)
In short: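 Readout: blue/green (460/530 nm) FRET emission ratio after 2 h CCF4-AM loading at room temperature, excitation 405 nm. HCT116 p53 bla cells, 16 h compound exposure at 37C, 5% CO2; agonist direction fitted against DMSO baseline.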

[2] = TOX21_p53_BLA_p3_viability: Viability Assessment in the Tox21 HCT-116 p53 Agonism Beta-lactamase Assay, Phase 3 (AID 2283593);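 also: cells exposed to compound for 16 h before reading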
In short: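 Cellular ATP was quantified by CellTiter-Glo luminescence, read after 30 min at room temperature. Beforehand, HCT116 cells (4000/well) received compound 5 h post-seeding, 217-fold diluted from DMSO, then incubated 16 h at 37C.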

[3] = molecular target: Cellular tumor antigen p53 (Homo sapiens) (UniProt P04637); assay: TOX21_p53_BLA_p5_ratio: Tox21 HCT-116 p53 Agonism Beta-lactamase Assay, Ratio, Phase 5 (AID 2283599)
In short: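 Beta-lactamase reporter ratio (blue 460 nm over green 530 nm, 405 nm excitation) after 2 h CCF4-AM loading, in HCT-116 cells exposed 16 h at 37 C to compounds pinned at 217-fold dilution. Increases relative to DMSO baseline scored.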

[4] = TOX21_p53_BLA_p5_viability: Viability Assessment in the Tox21 HCT-116 p53 Agonism Beta-lactamase Assay, Phase 5 (AID 2283600)
In short: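 ATP luminescence (CellTiter-Glo, 30 min, RT) served as the viability read-out, with loss of signal indicating cytotoxicity. Compounds in DMSO were pinned at a 217-fold dilution onto 4000 cells/well and incubated 16 h, 37C.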

[5] = molecular target: Cellular tumor antigen p53 (Homo sapiens) (UniProt P04637); assay: TOX21_p53_BLA_p3_ratio: Tox21 HCT-116 p53 Agonism Beta-lactamase Assay, Ratio, Phase 3 (AID 2283596)
In short: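 Cells were seeded at 4000/well, rested 5 h at 37C, then dosed with DMSO compound solutions (217-fold dilution) for 16 h. CCF4-AM substrate was loaded for 2 h at room temperature, and the 460/530 nm emission ratio was fitted for gain of signal versus DMSO.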

[6] = TOX21_p53_BLA_p4_viability: Viability Assessment in the Tox21 HCT-116 p53 Agonism Beta-lactamase Assay, Phase 4 (AID 2283597);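 also: hits lower the luminescence signal meaning cytotoxicity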
In short: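 ATP content by CellTiter-Glo luminescence, 30 min RT, read after the beta-lactamase ratio step. Cells: HCT116, 4000/well, compound added after 5 h, exposure 16 h at 37C. Signal loss = reduced viability.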

[7] = molecular target: Cellular tumor antigen p53 (Homo sapiens) (UniProt P04637); assay: TOX21_p53_BLA_p4_ratio: Tox21 HCT-116 p53 Agonism Beta-lactamase Assay, Ratio, Phase 4 (AID 2283601)
In short: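 Signal is the blue/green (460nm/530nm) ratio of cleaved versus uncleaved CCF4-AM substrate, read after 2 h substrate loading. Cells were HCT116 carrying the p53-responsive beta-lactamase reporter, dosed 16 h at 37C, 5% CO2; CellTiter-Glo measured in parallel.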

[8] = TOX21_p53_BLA_p2_viability: Viability Assessment in the Tox21 HCT-116 p53 Agonism Beta-lactamase Assay, Phase 2 (AID 2283591);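 also: actives lower the ATP signal meaning cytotoxicity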
In short: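 Cytotoxicity readout: CellTiter-Glo ATP luminescence, 30 min at room temperature, after the beta-lactamase read. Cells were HCT116 exposed 16 h at 37C to compounds pin-transferred at 217-fold dilution from DMSO stocks.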

Measured: AC50

Cellular tumor antigen p53 (Homo sapiens), sequence (P04637 whole entry, looked up): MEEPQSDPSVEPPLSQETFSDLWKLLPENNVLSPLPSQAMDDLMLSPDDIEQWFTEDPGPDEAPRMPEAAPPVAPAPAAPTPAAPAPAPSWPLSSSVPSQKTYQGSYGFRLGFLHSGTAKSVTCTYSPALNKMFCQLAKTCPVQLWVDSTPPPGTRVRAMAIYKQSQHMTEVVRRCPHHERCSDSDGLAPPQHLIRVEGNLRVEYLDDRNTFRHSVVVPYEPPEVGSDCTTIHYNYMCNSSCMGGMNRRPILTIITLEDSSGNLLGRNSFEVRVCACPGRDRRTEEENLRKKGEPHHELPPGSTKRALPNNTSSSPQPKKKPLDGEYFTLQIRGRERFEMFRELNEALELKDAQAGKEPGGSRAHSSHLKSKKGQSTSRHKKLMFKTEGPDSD

CCOc1ccc(N)c([N+](=O)[O-])c1
inactive: [1] | [2] | [3] | [4]

C[C@]12C=CC(=O)C=C1CC[C@@H]1[C@@H]2[C@@H](O)C[C@@]2(C)[C@H]1CC[C@]2(O)C(=O)CO
not listed: [1] | [8]
inactive: all other assays above

C1CN(SSN2CCOCC2)CCO1
inactive: all assays above

O=C(c1ccccc1)c1ccc(O)c(O)c1O
inactive: [8] | [1] | [5] | [3] | [7]

C=CC(=O)OCCOC(=O)C=C
not listed: [6]
inactive: all other assays above

CC1=Nc2ccc3ccccc3c2C1(C)C
inactive: [1] | [2] | [5] | [4] | [7]

Nc1ccc(Cl)cc1Cl
not listed: [4]
inactive: all other assays above

CCC(C)OC(=O)c1ccc(O)cc1 (stereo not drawn)
not listed: [6] | [8]
inactive: all other assays above

O=C(O)CCCCCCCCCC(=O)O
not listed: [1] | [6]
inactive: all other assays above

CO[Si](OC)(OC)c1ccccc1
inactive: [5] | [6] | [7]

O=C(/C=C/C=C/c1ccc2c(c1)OCO2)N1CCCCC1
not listed: [4] | [5]
inactive: all other assays above

CC(C)(Oc1ccc(C2CC2(Cl)Cl)cc1)C(=O)O (stereo not drawn)
not listed: [1] | [8]
inactive: all other assays above

C=CCOc1c(Br)cc(Br)cc1Br
not listed: [1] | [6]
inactive: all other assays above

CCCCCCC(O)CO (stereo not drawn)
not listed: [1] | [8]
inactive: all other assays above

COC(=O)/C=C\C(=O)O
inactive: [8] | [2] | [3] | [4] | [7]

C=C1[C@H]2CC[C@@H]3[C@H]2C(C)(C)CCC[C@]13C
inactive: [5] | [6]

COC(=O)/C=C/C(C)=C\C=C\C(C)=C\C=C\C=C(C)\C=C\C=C(C)\C=C\C(=O)O
inactive: [1] | [2] | [5] | [6] | [3]

SCCc1cnccn1
inactive: [2] | [6]
active: [1] 45.1 µM | [5] 21.6 µM | [3] 35.7 µM | [7] 60.3 µM

CC(C)=CCCC(C)C=O (stereo not drawn)
not listed: [1] | [5]
inactive: all other assays above

c1ccc(-c2ccccn2)nc1
not listed: [1] | [2]
inactive: all other assays above

Cc1cccc(OCCOc2cccc(C)c2)c1
inactive: [2] | [5] | [7]

C=C(C)c1cccc(C(C)(C)N=C=O)c1
inactive: [1] | [2] | [3] | [4] | [7]

CC1=CC[C@H]2C[C@@H]1C2(C)C
inactive: [8] | [6]

O=C1CCCC(=O)O1
inactive: [1] | [6] | [4] | [7]

O=C(Nc1ccccc1SSc1ccccc1NC(=O)c1ccccc1)c1ccccc1
inactive: [2] | [5] | [6] | [4]
active: [1] 58.3 µM and 56.6 µM | [5] 72.5 µM | [3] 60 µM and 53.4 µM | [7] 65.5 µM and 56.9 µM
